Results published in PubChem BioAssay (Tox21).
A number with no mark means an inactive call. Inconclusive results are not listed. A call without a number means that no potency is given here. Activity calls are given as the source filed them. Calls come from the whole dose curve.

Legend:
[1] = target: Acetylcholinesterase (Homo sapiens) (UniProt P22303); assay: Acetylcholinesterase (AChE) small molecule antagonists: colormetric cell-based qHTS assay (AID 1347395); note: nearly all actives have a fitted effect of over 30% in size; note: potency is the fitted concentration of half-maximal effect
Chain of Acetylcholinesterase (Homo sapiens) (P22303 whole entry, looked up): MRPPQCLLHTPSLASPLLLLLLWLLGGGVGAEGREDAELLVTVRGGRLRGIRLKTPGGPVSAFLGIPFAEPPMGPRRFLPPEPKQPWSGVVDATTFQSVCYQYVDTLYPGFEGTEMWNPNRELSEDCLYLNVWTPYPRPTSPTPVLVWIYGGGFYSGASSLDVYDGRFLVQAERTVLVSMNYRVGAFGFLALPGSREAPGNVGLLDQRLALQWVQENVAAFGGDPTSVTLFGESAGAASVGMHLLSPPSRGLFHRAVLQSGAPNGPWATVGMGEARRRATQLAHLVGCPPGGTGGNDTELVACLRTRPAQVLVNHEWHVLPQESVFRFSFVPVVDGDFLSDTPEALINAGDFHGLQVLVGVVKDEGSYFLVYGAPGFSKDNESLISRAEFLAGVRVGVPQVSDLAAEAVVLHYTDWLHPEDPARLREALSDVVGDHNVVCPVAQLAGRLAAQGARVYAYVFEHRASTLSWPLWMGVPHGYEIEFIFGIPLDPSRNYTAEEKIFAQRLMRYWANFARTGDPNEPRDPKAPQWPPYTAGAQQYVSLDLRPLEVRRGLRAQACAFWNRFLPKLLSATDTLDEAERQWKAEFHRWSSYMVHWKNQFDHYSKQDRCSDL
Outline: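 Colorimetric readout: DTNB quantifies thiocholine from acetylthiocholine hydrolysed by endogenous AChE of SH-SY5Y cells (2,000/well, plated overnight). Compound pretreatment 30 min, substrate incubation 90 min, both 37 C.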

[2] = target: Acetylcholinesterase (Homo sapiens) (UniProt P22303); assay: Acetylcholinesterase (AChE) small molecule antagonists: enzyme-based qHTS assay (AID 1347397); details: Potency: AChE enzyme activity inhibition; outcome: AChE enzyme activity inhibition; note: nearly all actives have a fitted effect of over 55% in size; note: potency is the fitted concentration of half-maximal effect
Outline: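 Tox21 library chemicals are tested in qHTS format against recombinant human AChE. The enzyme, dispensed at 50 mU/mL, sits with compound for 30 min at room temperature. A DTNB–acetylthiocholine cocktail follows, and colour is read after 10 min.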

[3] = target: Acetylcholinesterase (Homo sapiens) (UniProt P22303); assay: Acetylcholinesterase (AChE) small molecule antagonists: fluorescence cell-based qHTS assay (AID 1347398); details: Potency: AChE activity; outcome: AChE activity; note: nearly all actives have a fitted effect of over 50% in size; note: potency is the fitted concentration of half-maximal effect
Outline: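 Cellular AChE inhibition: SH-SY5Y cells treated with test chemical for 30 min at 37 C, then acetylthiocholine hydrolysis followed over 40 min at room temperature via thiocholine-reactive Thiolite Green fluorescence (490/520 nm).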

[4] = target: Acetylcholinesterase (Homo sapiens) (UniProt P22303); assay: Acetylcholinesterase (AChE) small molecule antagonists: enzyme-based qHTS assay with human liver microsomes (AID 1347399); details: Potency: qHTS inhibition; outcome: qHTS inhibition; note: nearly all actives have a fitted effect of over 60% in size
Outline: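 Recombinant human AChE (50 mU/mL in the enzyme mix) and human liver microsomes (0.25 mg/mL final) were preincubated with compound and NADPH (0.25 mg/mL final) for 30 min at 37 C. Acetylthiocholine/DTNB was then added; thiocholine was read colorimetrically after 10 min at room temperature.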

Compound	activity, negative = inhibition [1]	activity change, negative = inhibition [2]	activity change, negative = inhibition [3]	activity change, negative = inhibition [4]	Potency [1]	Potency [2]	Potency [3]	Potency [4]
CCCCCCCCCCCCCCCCCO	0.97% [at 23.6 µM]	-1.09% [at 23.6 µM]	0.561% [at 23.8 µM]	3.32% [at 23.6 µM]				
COc1cc2nc(N(C)CCCNC(=O)C3CCCO3)nc(N)c2cc1OC (stereo not given)					17.4 µM (active)	24.5 µM (active)	15.5 µM (active)	inactive
Cc1ccc(N)nc1					inactive	inactive	inactive	inactive
CCc1cccc(CC)c1NC(=O)CN(CC(=O)O)CC(=O)O					inactive	inactive	inactive	inactive
C=C(C)C(=O)OCCCCCCCCCCOC(=O)C(=C)C					inactive	inactive	inactive	inactive
CCOC(=O)COC(=O)c1cc(Oc2ccc(C(F)(F)F)cc2Cl)ccc1[N+](=O)[O-]					inactive	inactive	inactive	inactive
Cc1cc(-n2nc3ccc(Cl)cc3n2)c(O)c(C(C)(C)C)c1					inactive	inactive	inactive	inactive
COc1cc(C(=O)OCCCN2CCCN(CCCOC(=O)c3cc(OC)c(OC)c(OC)c3)CC2)cc(OC)c1OC					inactive	inactive	inactive	inactive
CCCCCCCC/C=C\CCCCCCCC(=O)N(CCO)CCO					inactive	inactive	19.9 µM (active)	inactive
COc1nc(C)nc(Cl)c1NC1=NCCN1					inactive	inactive	inactive	inactive
CCCCCCCCCCc1ccccc1					inactive	inactive	inactive	inactive
CC(C)CCCC(C)CC=O (stereo not given)					inactive	inactive	inactive	inactive
O=C(O)/C=C/c1ccc(/C=C/C(=O)O)cc1					inactive	inactive	inactive	inactive
C=CC(OCC)OCC					inactive	inactive	inactive	inactive
CCN(CC)CCc1nc(-c2ccccc2)no1					inactive	inactive	inactive	inactive
O=C1CCCc2c1cc1ccc3cccc4ccc2c1c34					inactive	inactive	inactive	inactive
CC1CN(c2cc3c(cc2F)c(=O)c(C(=O)O)cn3-c2ccc(F)cc2F)CCN1 (stereo not given)	1.81% [at 10.5 µM]	0.0761% [at 10.5 µM]	3.28% [at 10.5 µM]	5% [at 10.5 µM]				
CCC(CC)CO					inactive	inactive	inactive	inactive

Compound	activity, negative = inhibition [1]	activity change, negative = inhibition [2]	activity change, negative = inhibition [3]	activity change, negative = inhibition [4]	Potency [1]	Potency [2]	Potency [3]	Potency [4]
CC1=C(O)C(=O)C(C)O1 (stereo not given)					inactive	inactive	inactive	inactive
CCCCN					inactive	inactive	inactive	inactive
O=c1c(-c2ccccc2)c1-c1ccccc1					inactive	inactive	inactive	inactive
C=CC(C)(CCC=C(C)C)OC(=O)CC(C)C (stereo not given)					inactive	inactive	inactive	inactive
COC(=O)CCCCCCCCC(=O)OC					inactive	inactive	inactive	inactive
Nc1ccc(C(=O)NCC(=O)O)cc1					inactive	inactive	inactive	inactive
CC(=O)N[C@@H](CCC(=O)O)C(=O)O					inactive	inactive	inactive	inactive
CC(=O)C(C)=O					inactive	inactive	inactive	inactive
Cc1c(NC(C)C)c(=O)n(-c2ccccc2)n1C					inactive	inactive	inactive	inactive
CC1(C)CC(N)CC(C)(C)N1					inactive	inactive	inactive	inactive
CCCCCOC(=O)CCCCC					inactive	inactive	inactive	inactive
O=[N+]([O-])c1ccc2[nH]ncc2c1					inactive	inactive	inactive	inactive
Cn1cnc2ncnc(N)c21					inactive	inactive	inactive	inactive
C[C@H]1O[C@@H](n2cc(F)c(=O)[nH]c2=O)[C@H](O)[C@@H]1O					inactive	inactive	inactive	inactive
CC(C)(CCl)c1ccccc1					inactive	inactive	inactive	inactive
NC(=O)c1ccccc1[N+](=O)[O-]					inactive	inactive	inactive	inactive
C[C@H]1O[C@@H](O[C@H]2CC[C@@]3(C)[C@H](CC[C@@H]4[C@@H]3C[C@@H](O)[C@]3(C)[C@@H](C5=CC(=O)OC5)CC[C@]43O)C2)C[C@H](O)[C@@H]1O[C@H]1C[C@H](O)[C@H](O[C@H]2C[C@H](O)[C@H](O[C@@H]3O[C@H](CO)[C@@H](O)[C@H](O)[C@H]3O)[C@@H](C)O2)[C@@H](C)O1					inactive	inactive	inactive	inactive
